# Sampled rows, rich in hits. Any-hit rate of the full collection: about 4.7%.
# ATXN2 expr inh: ATXN2 expression inhibition; AID 1745845; 0.72% of 360,000 active; Potency, µM (highest dose often 57 µM), hits mostly inhibitors; HEK-293 ATXN2-luciferase reporter, luminescence, 24 h; further: nearly all actives have a fitted effect of over 55% in size
#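 ATXN2-luciferase reporter cells (luciferase flanked by upstream and downstream ATXN2 gene portions) were treated 24 h at 37 °C with compounds at up to 57 uM. SteadyGlo luminescence gave expression; GF-AFC fluorescence gave viability.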
# DRD3 agonist: activates the human D3 dopamine receptor. P35462. D3R DiscoveRx beta-arrestin cells, luminescence, 90 min. max activation, %. 0.58% of 410,000 active; in the data active means max activation above about 30%
# Target sequence (P35462 whole entry, looked up): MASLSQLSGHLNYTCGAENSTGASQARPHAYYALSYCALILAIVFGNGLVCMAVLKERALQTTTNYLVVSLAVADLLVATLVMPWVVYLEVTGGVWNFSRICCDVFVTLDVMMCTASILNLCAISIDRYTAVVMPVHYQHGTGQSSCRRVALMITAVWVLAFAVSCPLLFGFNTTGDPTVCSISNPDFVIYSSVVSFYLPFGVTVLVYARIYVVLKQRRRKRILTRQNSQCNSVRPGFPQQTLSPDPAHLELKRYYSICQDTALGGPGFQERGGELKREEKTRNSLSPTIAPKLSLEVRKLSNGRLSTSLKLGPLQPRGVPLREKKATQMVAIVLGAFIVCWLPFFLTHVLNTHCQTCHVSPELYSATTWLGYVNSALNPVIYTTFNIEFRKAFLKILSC
#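 Cells at 1500/well, incubated overnight, then treated with pinned compounds (dopamine as control) for 90 min at 37 degrees C. DiscoveRx reagent added for 30 - 60 minutes at room temperature; luminescence read.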
# DRD3 antagonist: D3 dopamine receptor (human) antagonism. 2.5% of 360,000 active. P35462. D3R cells, DiscoveRx beta-arrestin luminescence, antagonist mode; hits give low values. max response, negative = inhibition, %; in the data active means max response below about -50%; inconclusive means no clear call, values can overlap the other calls
#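 Cells plated overnight at 1500 cells/well, then exposed to library compounds with dopamine controls for 90 minutes at 37 degrees C. DiscoveRx reagent added for 30–60 minutes at room temperature; luminescence read, quantitative HTS format.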
# S2 tox: viability counter-screen for ATXN expression inhibitors. S2 cells (HEK-293 line with an ATXN2-luciferase reporter) viability, CellTiter-Fluor protease fluorescence, 24 h. Potency, µM (top dose mostly 56.7 µM), hits mostly cytotoxic. 0.49% of 400,000 active. AID 651635; further: nearly all actives have a fitted effect of over 40% in size
# HepG2 viability: kills HepG2 cells in TGF-b inhibitor counter-screen | HepG2 CAGA-GFP viability, ATP luminescence, 18 h | Potency, µM (top dose mostly 46.1 µM), actives largely listed as cytotoxic | 0.76% of 410,000 active | AID 588856
#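 CellTiter-Glo luminescence gave cytotoxicity after 18 hours at 37 degrees C. The cells were HepG2 CAGA-GFP in 1% FBS DMEM, stimulated with 500 pg/mL TGF-beta after compound addition. %Activity was normalised to no-cell wells (complete cell-killing) and DMSO (no toxicity), and curves were fitted and classified.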
# TGFb SMAD3 inh: TGF-b pathway inhibition; 1.2% of 410,000 active; HepG2 CAGA-GFP TGF-b/SMAD3 reporter, GFP fluorescence, 18 h; TGF-beta stimulated, 500 pg/mL final; Potency, µM (highest dose often 46.1 µM), usual class: inhibitors; further: nearly all actives have a fitted effect of over 65% in size
#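 HEPG2 CAGA-GFP cells (1000/well, DMEM with 1% FBS) were pre-incubated 2 h at 37 degrees C, given compound by pin tool, then stimulated with TGF-beta at 500 pg/mL final for 18 h before per-cell GFP fluorescence imaging.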
# Numbers stand for hits; i = inactive; ? = inconclusive; nt = not tested or not shown; ! = repeats disagree. Unless noted, the call rests on the fitted dose curve; in most records, active means well fitted curve in the direction sought with a large enough effect; inconclusive means small, poorly fitted or top-dose-only effect, or another doubt; inactive means no such curve, though single readings can be large; an effect the other way counts as inactive or inconclusive.
SMILES,ATXN2 expr inh,DRD3 agonist,DRD3 antagonist,S2 tox,HepG2 viability,TGFb SMAD3 inh
O=[N+]([O-])c1ccc2nc(Cl)nc(-c3ccccc3)c2c1,nt,i,-56.0,i,i,i
Cc1ccc(CN2C(=O)C(Cc3ccccc3)Nc3ncnc(N4CCN(c5ccccc5)CC4)c32)cc1 (configuration not stated),i,i,-140.3,i,i,i
CC(C)c1cc(C(=O)N2Cc3ccc(CN4CCN(C)CC4)cc3C2)c(O)cc1O,0.22µM,nt,nt,nt,nt,nt
COc1cc(OC)c(OC)cc1/C=C/c1cc(C(=O)O)c2ccccc2n1,nt,i,i,i,i,i
CC(C)CCN(C(=O)Cc1ccc(Cl)c(Cl)c1)c1c(N)n(Cc2ccccc2)c(=O)[nH]c1=O,?,i,-72,?,i,i
CCOc1ccc2c(c1)c(=O)c(C(=O)c1ccc3c(c1)OCO3)cn2Cc1cccc(F)c1,i,i,nt,?,i,?
O=C(COC(=O)c1ccccc1)Nc1ncc([N+](=O)[O-])s1,i,i,i,i,i,i
CCCCN(C)CCNC(=O)Cn1ncc2c3ccccc3n(CCC)c2c1=O,i,i,nt,i,i,?
O=[N+]([O-])c1ccc(N/N=C/c2cccc(O)c2O)cc1,i,i,-50.3,?,i,i
CCn1c(NCc2ccc(OC)c(OC)c2)nc2ccccc21,nt,i,nt,nt,i,i
COc1ccc(-c2csc(/C(C#N)=C(\O)CSc3nccn3C)n2)cc1OC,i,i,-55.1,i,i,i
CCCOc1ccc(C(=O)Nc2ccc(S(=O)(=O)NC3=NCCCCC3)cc2)cc1,i,i,i,i,0.32µM,i
Cc1nc2ccccc2n1/N=C/c1ccc([N+](=O)[O-])o1,?,i,i,i,i,11µM
CCCSc1nnc2n(-c3ccc(OC)cc3)c(=O)c3c4c(sc3n12)COC(C(C)C)C4 (configuration not stated),i,i,nt,i,i,i
Cc1nn(Cc2c(F)c(F)c(F)c(F)c2F)c(C)c1NC(=O)c1cccc(COc2ccccc2Cl)c1,?,i,i,i,i,i
O=C(NCCN1CCOCC1)N1c2ccccc2Sc2ccccc21,i,i,-53,i,i,i
CCN(CCC(=O)Nc1cc([N+](=O)[O-])ccc1OC)Cc1ccccc1,i,i,-81,i,i,i
Cc1ccc(C(=O)C2=C(O)C(=O)N(Cc3ccccc3)C2c2cccnc2)o1 (configuration not stated),i,i,i,i,i,i
COc1ccc(NS(=O)(=O)c2cccc(C(=O)N/N=C(\C)c3ccc(-n4ccnc4)cc3)c2)cc1,i,i,i,i,i,i
O=C(N/N=C/c1cc([N+](=O)[O-])ccc1O)c1ccc(COc2ccc3c(c2)CCC3)o1,7.9µM,i,i,?,i,4.5µM
N#C/C(=C\c1ccc(O)c(O)c1)C(=O)NCCCc1ccccc1,i,i,-80.0,i,i,i
COc1ccc(/C=N/NC(=O)c2ccc(Br)cc2)c(OC)c1,i,i,?,i,i,i
Cc1ccc(S(=O)(=O)N/N=C/c2ccc3nccnc3c2)cc1,i,51.8,?,i,i,i
CC(C)CN1C(=O)C(=O)N(CC(=O)c2ccc3c(c2)OCO3)C1=O,i,i,i,i,i,i
O=C(NCc1cccnc1)Nc1cccc(Cl)c1,i,i,i,i,i,i
COc1ccc(-n2nc3c(N4CCC(C(=O)NCc5cccc(C)c5)CC4)nnc(C)c3c2C)cc1,nt,i,-58.5,?,i,?
